This is an account of results in PubChem BioAssay AID743330 (NMMLSC, 2014).

This test concerns Ras. The test is described as follows: fluorescent GTP concentration effect on GTPase potency – biochemical, four GTPases, bead flow cytometry, mechanism study, profiling panel (AID 743330). The conditions noted are these: bead-based flow cytometry, fluorescent GTP binding to GTPases. Background: Flow cytometry measures light scatter and fluorescence of single cells or particles in a stream.

By EC50 is commonly meant the midpoint of the concentration-response curve.

Structures are written as SMILES. Calls of active or inactive are those of the source. The rule behind the calls is not given here.

Consider `CC1(C)Cc2c(sc(NC(=S)NC(=O)c3ccc(F)cc3)c2C(=O)O)CO1`, for which the EC50 was 31 nM (active).

Consider `CCC1(C)Cc2c(sc(NC(=S)NC(=O)c3ccccc3)c2C(=O)O)CO1` (configuration not stated), for which the EC50 is 5 nM (active).
